Data on 16 compounds can be found in PubChem BioAssay (NCATS).

Molecules are shown by their SMILES. Inconclusive results are not listed. Active and inactive are the calls of the source. The call rests on the fitted dose curve; in most records, active means well fitted activation curve with a large enough effect; inconclusive means small, poorly fitted or top-dose-only effect; inactive means no such curve, though single readings can be large or run the other way.
Potency means the concentration at half of the fitted maximal effect.

Chain of Cellular tumor antigen p53 (Homo sapiens) (P04637 whole entry, looked up): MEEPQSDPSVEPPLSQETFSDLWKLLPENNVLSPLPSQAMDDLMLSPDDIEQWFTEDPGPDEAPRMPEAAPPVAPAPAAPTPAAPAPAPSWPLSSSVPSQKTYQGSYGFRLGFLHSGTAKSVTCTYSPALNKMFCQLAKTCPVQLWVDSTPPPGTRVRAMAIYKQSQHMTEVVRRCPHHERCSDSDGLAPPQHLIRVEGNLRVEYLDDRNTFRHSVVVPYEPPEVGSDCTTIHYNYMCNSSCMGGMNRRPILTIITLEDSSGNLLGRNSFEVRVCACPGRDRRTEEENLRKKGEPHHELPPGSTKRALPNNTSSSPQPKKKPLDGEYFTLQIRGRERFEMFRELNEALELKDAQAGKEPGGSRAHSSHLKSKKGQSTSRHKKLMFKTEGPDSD

The target in this assay is Cellular tumor antigen p53 (Homo sapiens) (UniProt P04637). Nature of the assay: Primary qHTS for small molecule compounds that upregulate eGFP-tagged delta133p53alpha (in N-terminal) cells. (AID 2060322). Further: nearly all actives have a fitted effect of over 75% in size.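 On activation: cells pre-induced with doxycycline then dosed without doxycycline; series mostly up to about 56 µM; 0% = DMSO vehicle and 100% = reference activator.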 To be noted: NCI-H358 eGFP-delta133p53alpha fluorescence, 24 h; activation: hits give high values. Summed up:
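NCI-H358 cells pre-induced 24 h with 10 ng/ml doxycycline for eGFP-delta133p53alpha, plated dox-free and exposed 24 h at 37C to titrated compounds. Fixed, Hoechst-stained; gated GFP peak intensity by laser scanning cytometry, normalized to DMSO (0%) and 57.5 uM 5-azacytidine (100%).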
For orientation: qHTS replaces the single test concentration by a dilution series.
For the compound `CCOc1ccccc1OCC1CNCCO1` (stereo unspecified), the activation is -17.6% (inactive).
`COc1cc(C(=S)N2CCOCC2)cc(OC)c1OC`: the activation was -16.4% (inactive).
`Oc1ccc(CCNCCCCCCNCCc2ccccc2)cc1O`: the activation is 0% (inactive).
As for `CCOc1ncc(F)c(=O)[nH]1`, the activation is 3.95% (inactive).
As for `C=CC(=O)Nc1cccc(Nc2nc(NC3CCC(N(C)C)CC3)nc3c2ncn3C(C)C)c1` (stereo unspecified), the Potency was 4.85 µM (active).
With `CCCCCCOC(=O)N=C(N)c1ccc(NCc2nc3cc(C(=O)N(CCC(=O)OCC)c4ccccn4)ccc3n2C)cc1`, the activation is 20.7% (inactive).
In the case of `Cc1cc(OI)c(C(C)C)cc1-c1cc(C(C)C)c(OI)cc1C`, the activation is 17.5% (inactive).
Still for that read-out and setting: the figure for `Cc1cc(=O)n(-c2ccccc2)n1C` is -16.7% (inactive); for `O=C(O)c1c(O)c(-c2ccccc2)nc2ccccc12` it is 22% (inactive).
Same read-out and setting: the result for `CCOC(=O)C(=O)CCCCCCl` reads -5.02% (inactive).
`COc1ccc(-c2ccc(-c3cn(C(=O)N4CCCCC4c4ccccc4)nn3)cc2)cc1` (stereo unspecified): the activation is -8.11% (inactive).
As for `Nc1ncnc2c1ncn2[C@@H]1O[C@@H](CO)[C@H](O)[C@H]1O`, the activation is -9.84% (inactive).
Turning to `CC(=O)O[C@]1(C(C)=O)CC[C@@H]2[C@@H]3C[C@H](C)C4=CC(=O)CC[C@]4(C)[C@H]3CC[C@@]21C`, the activation was 17.1% (inactive).
Still for that read-out and setting: the result for `CC=C(C(=CC)c1ccc(O)cc1)c1ccc(O)cc1` reads -4.09% (inactive); that for `C[N+]1(C)CCC(OC(=O)C(O)(c2ccccc2)C2CCCC2)C1` (stereo unspecified), 7.34% (inactive); that for `CC(C)(C)C(=O)OCOC(=O)[C@@H]1N2C(=O)[C@@H](NC(=O)[C@H](N)c3ccccc3)[C@H]2SC1(C)C`, 7.53% (inactive).
